This passage reports growth results from PubChem BioAssay (NCI).

This is part of a sample that, as a whole, favours compounds with a hit. Of some 83,000 tested, about 20% had one in any assay.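 The endpoint reported here, percent growth, reads 100 for growth as untreated, 0 for no net growth and -100 for all cells dead.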 Values without a mark were called inactive. Active and inactive are the calls of the source. How the source made its calls: active means growth percent below 10; inactive means the rest.

Test systems include SK-MEL-2 melanoma; EKVX NSCLC; SN12C renal; UO-31 renal; TK-10 renal; ACHN renal; CAKI-1 renal; MOLT-4 leukemia; CCRF-CEM leukemia; A498 renal.
Common to all, as to test: NCI-60 one-dose screen, 48 h (100 = growth as untreated, 0 = no growth, -100 = all killed)
Holding throughout (details): 10 µM

Take `CCOC(=O)c1sc2ncnc(Nc3ccc(NC(=O)Nc4ccc(Cl)cc4)cc3)c2c1C`: the growth is 87.2% with SK-MEL-2 melanoma; 74.4% in the assay on EKVX NSCLC; 60.5% in the assay with SN12C renal; 54.9% with UO-31 renal; 89.4% with TK-10 renal; 64.4% in the assay with ACHN renal. The results for the growth in the assay with CAKI-1 renal and with MOLT-4 leukemia were 83.9% and 66.3%, respectively.
For the compound `CC[C@@H](C(=O)[C@H](C)[C@H](O)[C@@H](C)[C@H]1O[C@H]([C@@H](CC)C(=O)O)CC[C@H]1C)C1O[C@]2(C=C[C@@H](O)[C@]3(CC[C@@](C)([C@H]4CC[C@](O)(CC)[C@H](C)O4)O3)O2)[C@H](C)C[C@@H]1C` (stereo partly drawn), the growth in the assay on SK-MEL-2 melanoma is 13.7%; in the assay with EKVX NSCLC, 31.3%; in the assay with SN12C renal, 11.8%; in the assay with UO-31 renal it was 34.5%; in the assay with TK-10 renal, 56.5%; with ACHN renal it was 31.2%. Also, the growth with CAKI-1 renal is 22.2%; in the assay with MOLT-4 leukemia, 17.3%.
Consider `Cc1c[nH]c(=O)n(Cc2nnc(CCC(=O)c3nc4ccccc4[nH]3)o2)c1=O`, for which the growth was 25.2% in the assay with SK-MEL-2 melanoma; 54.9% in the assay with EKVX NSCLC; 30.2% in the assay with SN12C renal; 44.2% with UO-31 renal; 64.1% in the assay with TK-10 renal; 61.1% in the assay on ACHN renal. Moreover, the growth was 63.5% in the assay on CAKI-1 renal and 9.42% (active) in the assay with MOLT-4 leukemia.
In the case of `Cc1c2cnccc2c(C)c2c1oc1ccccc12`, the growth in the assay with SK-MEL-2 melanoma was 112%; in the assay on EKVX NSCLC, 38.3%; in the assay on SN12C renal, 69.1%; in the assay on UO-31 renal it was 40.4%; in the assay with TK-10 renal it was 48.4%; with ACHN renal it was 58.6%. Besides, the growth is 66% in the assay with CAKI-1 renal and 3.5% (active) in the assay with MOLT-4 leukemia.
As for `C/C(=C/CCC(C)[C@@H]1CC[C@]2(C)C3=C(CC[C@@]12C)[C@@]1(C)CCC(=O)C(C)(C)[C@@H]1CC3)C(=O)O` (stereo partly drawn), the growth is -52.1% (active) in the assay with SK-MEL-2 melanoma; -76.5% (active) in the assay on EKVX NSCLC; -77.5% (active) in the assay on SN12C renal; -95.5% (active) with UO-31 renal; -86.1% (active) with TK-10 renal; -93.5% (active) in the assay with ACHN renal. For the same compound, the growth is -92.8% (active) with CAKI-1 renal, -21% (active) in the assay with CCRF-CEM leukemia and -35.3% (active) with MOLT-4 leukemia.
`CCNc1nc(C(F)(F)F)nc2c1sc(=S)n2-c1ccccc1`: the growth with SK-MEL-2 melanoma is 88.1%; in the assay on EKVX NSCLC it was 86.1%; in the assay on SN12C renal it was 100%; in the assay with UO-31 renal, 104%; in the assay on TK-10 renal it was 88.8%; in the assay with ACHN renal, 93.1%. The growth in the assay with CAKI-1 renal was 93.6%; with MOLT-4 leukemia, 81.8%.
For `CCOC(=O)Cn1c(=O)c2sc3ncccc3c2n2nnc(-c3ccccc3)c12`, the growth in the assay on SK-MEL-2 melanoma was 103%; in the assay on EKVX NSCLC, 104%; in the assay with SN12C renal it was 97.4%; in the assay with UO-31 renal, 60.2%; with TK-10 renal it was 132%; in the assay with ACHN renal, 95.5%. The figures for the growth with CAKI-1 renal, in the assay on CCRF-CEM leukemia and in the assay with MOLT-4 leukemia were 93.4%, 86.3% and 89.6%, respectively.
Regarding `CCOC(=O)CSc1nc(-c2cc(OC)ccc2OC)cc(-c2ccc(OC)cc2)c1C#N`, the growth in the assay on SK-MEL-2 melanoma was 84.3%; with EKVX NSCLC it was 74.1%; with SN12C renal, 79.5%; in the assay with UO-31 renal, 63%; with TK-10 renal, 75.7%; with ACHN renal it was 76.7%. For the same compound, the growth in the assay with CAKI-1 renal is 83.4%; in the assay with MOLT-4 leukemia it was 76.6%.
As for `COc1ccc([C@H]2[C@H](C(=O)Nc3cccnc3)c3ccccc3C(=O)N2c2ccccc2)cc1`, the growth with SK-MEL-2 melanoma was 86.2%; in the assay on EKVX NSCLC, 94.5%; with SN12C renal, 99.4%; in the assay on UO-31 renal, 99.5%; in the assay on TK-10 renal, 93%; with ACHN renal, 90.3%. Besides, the growth with CAKI-1 renal is 93.7%; in the assay with MOLT-4 leukemia, 77.5%.
As for `CCCCCCCCCCCCCCCCCC[n+]1ccc2c(C)c3c(c(C)c2c1)c1cc(O)ccc1n3CC`, the growth with SK-MEL-2 melanoma was -33.1% (active); in the assay on EKVX NSCLC, 19.5%; with SN12C renal, 1.79% (active); with UO-31 renal it was 39.8%; in the assay on TK-10 renal, 17.8%; with ACHN renal it was 25.7%. In addition, the growth with CAKI-1 renal is 71.1%; in the assay with MOLT-4 leukemia it was 19%.
With `Cc1ccc(/C=C2/C(=O)N(C)c3ccc(S(=O)(=O)Nc4ccc(C(C)(C)C)cc4)cc32)s1`, the growth in the assay with SK-MEL-2 melanoma is 94.3%; with EKVX NSCLC, 103%; in the assay on SN12C renal, 78.9%; in the assay with UO-31 renal, 73.4%; with TK-10 renal, 90.9%; with ACHN renal, 56%. For the same compound, the growth was 45% with CAKI-1 renal and 73.3% in the assay with MOLT-4 leukemia.
For the compound `COCCn1cc(-c2nc(-c3cccnc3)cs2)c2cc(F)ccc21`, the growth was 106% in the assay on SK-MEL-2 melanoma; 90.8% in the assay on EKVX NSCLC; 95.7% in the assay with SN12C renal; 107% with UO-31 renal; 80.4% with TK-10 renal; 101% in the assay with ACHN renal. The growth in the assay with CAKI-1 renal was 103%; in the assay with MOLT-4 leukemia it was 79.3%.
As for `CN(C)CCN(Cc1ccccc1)c1ccc2ccccc2n1`, the growth in the assay with SK-MEL-2 melanoma was 103%; with EKVX NSCLC, 109%; in the assay on SN12C renal, 93.8%; in the assay on UO-31 renal, 76.2%; in the assay on TK-10 renal it was 93.1%; with ACHN renal it was 95.8%. The growth is 119% with A498 renal, 88.6% with CCRF-CEM leukemia and 104% in the assay on MOLT-4 leukemia.
Consider `CCCCN(CCCC)C(=O)[C@H](CC)[C@@H]1CC[C@@H](C)[C@@H]([C@H](C)[C@@H](O)[C@@H](C)C(=O)[C@H](CC)C2O[C@]3(C=C[C@@H](O)[C@]4(CC[C@@](C)([C@H]5CC[C@](O)(CC)[C@H](C)O5)O4)O3)[C@H](C)C[C@@H]2C)O1` (stereo partly drawn), for which the growth in the assay on SK-MEL-2 melanoma is -12.4% (active); in the assay on EKVX NSCLC, -8.73% (active); with SN12C renal, 3.56% (active); in the assay with UO-31 renal, -11.7% (active); with TK-10 renal it was 18.6%; with ACHN renal, 7.05% (active). Besides, the growth in the assay with CAKI-1 renal is -3.74% (active); with MOLT-4 leukemia, 11.8%.
As to `CC(=O)OC/C=C(/C)C[P+](c1ccccc1)(c1ccccc1)c1ccccc1`, the growth is 83.8% with SK-MEL-2 melanoma; 82.4% in the assay on EKVX NSCLC; 51.5% in the assay with SN12C renal; 61.1% in the assay on UO-31 renal; 70.6% in the assay on TK-10 renal; 70% with ACHN renal. Also, the growth in the assay with A498 renal was 81.9%; with CCRF-CEM leukemia it was 52.7%; in the assay on MOLT-4 leukemia, 78.2%.
As to `Cc1ccc(NCCNCC(C)(C)O)c2c(=O)c3ccc(Cl)cc3sc12`, the growth in the assay on SK-MEL-2 melanoma was 57.4%; in the assay on EKVX NSCLC, 71.8%; with SN12C renal, 34%; with UO-31 renal, 41.2%; in the assay with TK-10 renal it was 74.2%; in the assay on ACHN renal, 3.43% (active). Further, the growth with A498 renal was 59%; in the assay on CCRF-CEM leukemia, -14.4% (active); in the assay with MOLT-4 leukemia it was -30.7% (active).
